Measurements: PubChem BioAssay
The source made the active and inactive calls. Cut-off read from the data, not from the text of the source: active = parasite load remaining mostly below about 12% (no sharp cut-off); inactive = mostly above about 10%.

Assay: P. berghei load reduction in hepatocytes – cell-based, HepG2, luciferase luminescence, HepG2 viability, primary screen (AID 624349);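 note: 100% = mean of DMSO negative control wells on the same plate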
Conditions: P. berghei liver stage in HepG2, luciferase luminescence, concentration not given here; parasite load remaining: stronger effect = lower value; viability: measured here: HepG2 viability without parasites

| SMILES | viability [%] | parasite load remaining |
| --- | --- | --- |
| CC1OC(OC2/C=C/C=C/C=C/C=C/CC/C=C/C=C/[C@H](C)[C@@H](O)[C@@H](C)[C@H](C)OC(=O)CC(O)CC(O)CC(O)CCC(O)C(O)C[C@]3(O)CC(O)C(C(=O)O)C(C2)O3)C(O)C(N)C1O (some centres undefined) | 74 | 78.6% (inactive) |
| COc1cc2c(cc1O)C1Cc3ccc(OC)c(O)c3CN1CC2 (centres undefined) | 69.6 | 63.3% (inactive) |
| CCC1C2CC3[C@@H]4N(C)c5ccccc5[C@]45CC(C2[C@H]5O)N3[C@@H]1O (some centres undefined) | 70.7 | 65.3% (inactive) |
| CC[C@H](CO)NC(=O)[C@@H]1C=C2c3cccc4[nH]cc(c34)C[C@H]2N(C)C1 | 73.1 | 67.8% (inactive) |
| CC[C@@H](C)C(=O)O[C@H]1[C@H](O)[C@H]2[C@@H](CN3C[C@@H](C)CC[C@H]3[C@@]2(C)O)C2C[C@]34O[C@@]5(O)[C@@H](OC(=O)C(C)(O)CC)CC[C@@]3(C)[C@@H]5[C@@H](OC(C)=O)[C@@H](OC(C)=O)[C@H]4[C@@]21O (some centres undefined) | 77.1 | 72.4% (inactive) |
| CCN(CC)C(=O)N[C@H]1C=C2c3cccc4[nH]cc(c34)C[C@H]2N(C)C1 | 87.9 | 92.5% (inactive) |
| C#C[C@]1(O)CCC2C3CCC4=CC(=O)CC[C@]4(C)C3CC[C@@]21C (some centres undefined) | 86.3 | 97.8% (inactive) |
